± gives the standard deviation of the averaged measurements.
Key:
[1] = compound: CC(C)c1cccc(C(C)C)c1N1C(=O)c2ccc(O)cc2C1=O; assay: reporter fold induction vs vehicle; higher = higher reporter activity
Summary of the method: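 Multiplexed cellular biosensor reporter system with cis response-element and trans nuclear-receptor transcription factor reporter constructs (48 cis, 25 trans) and homogeneous detection, tested in ToxCast Phase II at 8 concentrations (0.091–200 µM). Reporter activity is given as fold induction relative to vehicle control. Replicates were averaged where present.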

[2] = compound: CC(C)c1cccc(C(C)C)c1N1C(=O)c2ccc(O)cc2C1=O; assay: BioMAP readout fold decrease vs vehicle (vehicle/treated); higher = stronger decrease of the readout vs vehicle (values <1 mean increase)
Experimental: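 BioSeek BioMAP human primary cell (co-)culture systems (3C, 4H, LPS, SAg, BE3C, CASM3C, hDFCGF, KF3CT) treated with 5HPP-33 at 1.48, 4.44, 13.3 and 40 µM. Read-outs are protein levels by ELISA, proliferation and SRB total protein. Duplicate rows per assay are averaged as replicates. Tested in ToxCast Phase II for this study; exposure time not stated.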
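Throughout, for BioMAP readout fold decrease vs vehicle (vehicle/treated): Co-cultures of keratinocytes, bronchial epithelial and smooth muscle cells, fibroblasts, HUVECs and PBMCs under stimuli like LPS, TNF-α, IFN-γ, IL-1β, TGF-β or EGF, SRB reflecting cytotoxicity.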

Row | Target | reporter fold induction ([1]; 0.091 µM) | reporter fold induction ([1]; 0.274 µM) | reporter fold induction ([1]; 0.823 µM) | reporter fold induction ([1]; 2.469 µM) | reporter fold induction ([1]; 7.407 µM) | reporter fold induction ([1]; 22.22 µM) | reporter fold induction ([1]; 66.67 µM) | reporter fold induction ([1]; 200 µM) | BioMAP readout fold decrease ([2]; 1.48 µM) | BioMAP readout fold decrease ([2]; 4.44 µM) | BioMAP readout fold decrease ([2]; 13.3 µM) | BioMAP readout fold decrease ([2]; 40 µM)
1 | VDR_TRANS | 1.07 | 1.13 | 1.1 | 1.39 | 1.07 | 1.41 | 1.2 | 1.54 |  |  |  | 
2 | ERE_CIS | 1.55 | 2.27 | 1.01 | 0.967 | 4.09 | 3.27 | 4.08 | 0.978 |  |  |  | 
3 | IR1_CIS | 1.07 | 0.953 | 1.02 | 1.01 | 1.08 | 0.864 | 0.788 | 0.644 |  |  |  | 
4 | M_19_CIS | 1.01 | 1.01 | 0.978 | 1.01 | 0.961 | 0.953 | 1.05 | 0.776 |  |  |  | 
5 | PXR_TRANS | 1.15 | 2.07 | 3.25 | 4.39 | 3.39 | 3.71 | 3.61 | 1.33 |  |  |  | 
6 | PXRE_CIS | 1.22 | 1.56 | 0.755 | 0.738 | 6.98 | 6.26 | 2.42 | 0.398 |  |  |  | 
7 | GLI_CIS | 1.04 | 0.925 | 1 | 1.04 | 0.914 | 0.833 | 1.19 | 2.1 |  |  |  | 
8 | M_61_TRANS | 0.964 | 1.01 | 0.995 | 1.01 | 1.01 | 1 | 0.996 | 0.992 |  |  |  | 
9 | RARa_TRANS | 1.04 | 0.782 | 1.21 | 1.2 | 1.48 | 2.4 | 2.07 | 0.506 |  |  |  | 
10 | Ets_CIS | 1.02 | 0.953 | 1.01 | 1.02 | 1 | 0.917 | 1.01 | 0.897 |  |  |  | 
11 | E2F_CIS | 1.02 | 0.922 | 0.954 | 1.04 | 0.971 | 0.968 | 0.945 | 1.23 |  |  |  | 
12 | RARg_TRANS | 1.16 | 0.981 | 1.09 | 1.21 | 1.54 | 1.83 | 1.82 | 0.812 |  |  |  | 
13 | RORb_TRANS | 0.758 | 0.955 | 0.81 | 1.32 | 0.966 | 0.625 | 0.434 | 0.342 |  |  |  | 
14 | RORE_CIS | 1.04 | 1.06 | 1.06 | 0.974 | 1.08 | 1.15 | 1.84 | 1.72 |  |  |  | 
15 | GR_TRANS | 0.906 | 1.07 | 1.06 | 1.18 | 0.95 | 1.13 | 1.24 | 1.38 |  |  |  | 
16 | LPS_MCSF |  |  |  |  |  |  |  |  | 1.081 ± 0.0067 | 1.32 ± 0.11 | 1.686 ± 0.0043 | 2.21 ± 0.14
17 | KF3CT_IL1a |  |  |  |  |  |  |  |  | 0.969 ± 0.029 | 0.992 ± 0.045 | 0.987 ± 0.034 | 2.08 ± 0.17
18 | LPS_Eselectin |  |  |  |  |  |  |  |  | 1.07 ± 0.019 | 1.17 ± 0.034 | 1.24 ± 0.012 | 1.91 ± 0.12
19 | hDFCGF_MCSF |  |  |  |  |  |  |  |  | 1.03 ± 0.01 | 0.98 ± 0.05 | 1.21 ± 0.024 | 2.01 ± 0.16
20 | SAg_IL8 |  |  |  |  |  |  |  |  | 1.12 ± 0.039 | 1.19 ± 0.029 | 0.963 ± 0.026 | 1.36 ± 0.052
21 | BE3C_MIG |  |  |  |  |  |  |  |  | 0.992 ± 0.016 | 1 ± 0.021 | 1.036 ± 0.0018 | 1.36 ± 0.19
22 | KF3CT_IP10 |  |  |  |  |  |  |  |  | 0.9935 ± 0.0028 | 1.06 ± 0.035 | 1.39 ± 0.016 | 7.16 ± 0.78
23 | KF3CT_MCP1 |  |  |  |  |  |  |  |  | 1.03 ± 0.041 | 0.926 ± 0.043 | 0.7754 ± 0.0028 | 1.14 ± 0.36
24 | hDFCGF_Proliferation |  |  |  |  |  |  |  |  | 1.22 ± 0.13 | 2.66 ± 0.091 | 4.594 ± 0.011 | 12.1 ± 0.038
25 | hDFCGF_TIMP1 |  |  |  |  |  |  |  |  | 0.847 ± 0.061 | 0.78536 ± 0.00052 | 0.608 ± 0.042 | 0.715 ± 0.069
26 | PPARg_TRANS | 1.01 | 1.06 | 0.946 | 0.881 | 1.19 | 1.53 | 1.62 | 1.47 |  |  |  | 
27 | LPS_TissueFactor |  |  |  |  |  |  |  |  | 0.905 ± 0.021 | 0.9505 ± 0.0063 | 1.04 ± 0.02 | 1.21 ± 0.024
28 | SAg_CD69 |  |  |  |  |  |  |  |  | 1.13 ± 0.076 | 1.24 ± 0.035 | 1.52 ± 0.077 | 3.2 ± 0.15
29 | CASM3C_MCSF |  |  |  |  |  |  |  |  | 1.06 ± 0.033 | 1.14 ± 0.044 | 1.03 ± 0.035 | 2.01 ± 0.034
30 | LPS_MCP1 |  |  |  |  |  |  |  |  | 1.03 ± 0.028 | 1.01 ± 0.012 | 1.02 ± 0.016 | 2.69 ± 0.19
